Laboratory results as given in the supplement of paper PMC11172423.

The compounds below were run on Falciformispora senegalensis CBS197.79 (assay: growth relative to untreated control; higher = less inhibition, active = 20 or less). Conditions: 100 µM.
Method in brief: (§1)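 For each test, a hyphal fragment suspension of M. mycetomatis MM55 or F. senegalensis CBS197.79 was prepared in colourless RPMI 1640 with L-glutamine and MOPS at 68–72% transmission at 660 nm. Exposure to compound at 100 or 25 µM ran for 7 days at 37 °C in 96-well plates, followed by viability reading with MTS (2 h, 490 nm) or resazurin (600 nm). Growth corresponds to metabolic activity relative to the untreated growth control after correction of both with a blank of medium and dye.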

Structure (SMILES) | growth
N#C/C(C(=O)c1ccccc1Cl)=C1\NC(c2ccccc2)=CS1 | 100% (inactive)
CC(C)Nc1ncc2nc(Nc3cc(C(F)(F)F)cc(C(F)(F)F)c3)n(C3CCNCC3)c2n1 | 107% (inactive)
CC(CN1c2ccccc2Sc2ccccc21)N(C)C (configuration not stated) | 12.8% (active)
CC1(C)CCC(CO)(NC(=O)c2cc3c(F)cc(F)cc3[nH]2)CC1 | 93.5% (inactive)
CCOc1ccc(-c2nc(NC(=O)Cc3cccc(OC)c3)sc2C)cc1 | 80.5% (inactive)
O=c1[nH]c2ccccc2n1CCCN1CCN(C(c2ccccc2)c2ccccc2)CC1 | 28.7% (inactive)
Clc1cccc2cnsc12 | 86.1% (inactive)
CN1CCC(N2CCC(NC(=O)c3cc4c(F)cccc4s3)CC2)CC1 | 15.5% (active)
CCOc1ccc(Cc2nccc3cc(OCC)c(OCC)cc23)cc1OCC | 105% (inactive)
Cc1nc2ccccc2n1Cc1ccc(Cl)cc1 | 76.5% (inactive)
CNC(=O)c1cc(Oc2ccc(NC(=O)Nc3ccc(Cl)c(C(F)(F)F)c3)cc2)ccn1 | 94.4% (inactive)
CC(C)(C)Cn1c(N)nc2ccc(-c3[nH]c(C(C)(C)C)nc3-c3ccc(F)cc3)nc21 | 55% (inactive)
COc1ccc(Cl)cc1-c1nc(C(=O)NCCN2CCCCC2)c(C(C)C)s1 | 77.6% (inactive)
O=C(c1ccc(Nc2nccc(-c3cc(Cl)cc(C(F)(F)F)c3)n2)cc1)N1CC2(COC2)C1 | 96.8% (inactive)
CC(C)Nc1cccnc1N1CCN(C(=O)c2cc3cc(NS(C)(=O)=O)ccc3[nH]2)CC1 | 96.5% (inactive)
Cn1c(O)nnc1Cn1ccc(C(F)(F)F)c(Oc2cc(Cl)cc(C#N)c2)c1=O | 106% (inactive)
O=C(Nc1ncccc1O)c1ccc(S(=O)(=O)NCCc2cccs2)cc1 | 88.7% (inactive)
CCCCN(CCCC)CCC(O)c1cc2c(Cl)cc(Cl)cc2c2cc(C(F)(F)F)ccc12 (configuration not stated) | 106% (inactive)

Structure (SMILES) | growth
O=C(Nc1ncc([N+](=O)[O-])s1)c1ccccc1O | 100% (inactive)
C[C@]1(c2nc3c(C(N)=O)cccc3[nH]2)CCCN1 | 93.8% (inactive)
CC(C)N1CCN(c2ccc(OC[C@H]3CO[C@](Cn4cncn4)(c4ccc(Cl)cc4Cl)O3)cc2)CC1 | 7.6% (active)
CN[C@@H]1[C@H](O)[C@H](NC)[C@H]2O[C@@]3(O)C(=O)C[C@@H](C)O[C@H]3O[C@@H]2[C@H]1O | 102% (inactive)
O=C1NCCN1CCN1CCC(c2cn(-c3ccc(F)cc3)c3ccc(Cl)cc23)CC1 | 19.4% (active)
Cc1nn(-c2cccc(Cl)c2)c2c1C(C(=O)c1ccc3c(c1)OCO3)CC(=O)N2 (configuration not stated) | 91.7% (inactive)
CCn1cnc2c(N3CCCC(c4ccncc4)C3)ncnc21 (configuration not stated) | 94.6% (inactive)
FC(F)(F)c1ccnc(Nc2cn3cc(-c4ccc(N5CCOCC5)nc4)ccc3n2)n1 | 92.1% (inactive)
Cn1cc(CN2CCc3c(c(C(=O)NCc4nccs4)nn3Cc3ccccc3)C2)c2ccccc21 | 101% (inactive)
Cc1cc(C(=O)N2CCOc3c(cc(-c4csc5ccccc45)cc3OCCc3ccccn3)C2)n(C)n1 | 91.1% (inactive)
CN(C)CCCN1c2ccccc2Sc2ccc(Cl)cc21 | 7.45% (active)
O=C(Nc1cccc(Cl)c1)c1ccnc(N2CCC(N3CCCC3)CC2)c1 | 28.1% (inactive)
c1ccc(Nc2cc(Nc3cc(-c4ccccc4)[nH]n3)nc3ccnn23)cc1 | 59.7% (inactive)
CCN1CCN(Cc2ccc(-c3cc4c(N[C@H](C)c5ccccc5)[nH]cnc-4n3)cc2)CC1 | 49.3% (inactive)
CC(C)C[C@H](NC(=O)[C@H](Cc1ccccc1)NC(=O)c1cnccn1)B(O)O | 93.7% (inactive)
Cc1nn(C)c(Oc2ccccc2)c1C=NOCc1ccc(C(=O)OC(C)(C)C)cc1 | 89% (inactive)
CN(C)CCCN1C(=O)c2[nH]nc(-c3ccc(Cl)cc3O)c2C1c1ccc(Cl)cc1 (configuration not stated) | 25.4% (inactive)
CC(=O)Nc1ccc(NC(=O)c2cc(-c3ccc(C)cc3O)n[nH]2)cc1 | 82.2% (inactive)

These compounds were tested on Madurella mycetomatis MM55 in the same assay as above. Conditions: 25 µM.
Method in brief: as §1

Structure (SMILES) | growth
N#C/C(C(=O)c1ccccc1Cl)=C1\NC(c2ccccc2)=CS1 | 79.7% (inactive)
CC(C)Nc1ncc2nc(Nc3cc(C(F)(F)F)cc(C(F)(F)F)c3)n(C3CCNCC3)c2n1 | 104% (inactive)
CC(CN1c2ccccc2Sc2ccccc21)N(C)C (configuration not stated) | 77.8% (inactive)
CC1(C)CCC(CO)(NC(=O)c2cc3c(F)cc(F)cc3[nH]2)CC1 | 28.6% (inactive)
CCOc1ccc(-c2nc(NC(=O)Cc3cccc(OC)c3)sc2C)cc1 | 99.6% (inactive)
O=c1[nH]c2ccccc2n1CCCN1CCN(C(c2ccccc2)c2ccccc2)CC1 | 91.1% (inactive)
Clc1cccc2cnsc12 | 125% (inactive)
CN1CCC(N2CCC(NC(=O)c3cc4c(F)cccc4s3)CC2)CC1 | 131% (inactive)
CCOc1ccc(Cc2nccc3cc(OCC)c(OCC)cc23)cc1OCC | 80.9% (inactive)
Cc1nc2ccccc2n1Cc1ccc(Cl)cc1 | 76.5% (inactive)
CNC(=O)c1cc(Oc2ccc(NC(=O)Nc3ccc(Cl)c(C(F)(F)F)c3)cc2)ccn1 | 45.7% (inactive)
CC(C)(C)Cn1c(N)nc2ccc(-c3[nH]c(C(C)(C)C)nc3-c3ccc(F)cc3)nc21 | 82.9% (inactive)
COc1ccc(Cl)cc1-c1nc(C(=O)NCCN2CCCCC2)c(C(C)C)s1 | 14.8% (active)
O=C(c1ccc(Nc2nccc(-c3cc(Cl)cc(C(F)(F)F)c3)n2)cc1)N1CC2(COC2)C1 | 62.9% (inactive)
CC(C)Nc1cccnc1N1CCN(C(=O)c2cc3cc(NS(C)(=O)=O)ccc3[nH]2)CC1 | 104% (inactive)
Cn1c(O)nnc1Cn1ccc(C(F)(F)F)c(Oc2cc(Cl)cc(C#N)c2)c1=O | 92.7% (inactive)
O=C(Nc1ncccc1O)c1ccc(S(=O)(=O)NCCc2cccs2)cc1 | 128% (inactive)
CCCCN(CCCC)CCC(O)c1cc2c(Cl)cc(Cl)cc2c2cc(C(F)(F)F)ccc12 (configuration not stated) | 75.6% (inactive)

Structure (SMILES) | growth
O=C(Nc1ncc([N+](=O)[O-])s1)c1ccccc1O | 72.6% (inactive)
C[C@]1(c2nc3c(C(N)=O)cccc3[nH]2)CCCN1 | 130% (inactive)
CC(C)N1CCN(c2ccc(OC[C@H]3CO[C@](Cn4cncn4)(c4ccc(Cl)cc4Cl)O3)cc2)CC1 | 3.57% (active)
CN[C@@H]1[C@H](O)[C@H](NC)[C@H]2O[C@@]3(O)C(=O)C[C@@H](C)O[C@H]3O[C@@H]2[C@H]1O | 99.5% (inactive)
O=C1NCCN1CCN1CCC(c2cn(-c3ccc(F)cc3)c3ccc(Cl)cc23)CC1 | 5.95% (active)
Cc1nn(-c2cccc(Cl)c2)c2c1C(C(=O)c1ccc3c(c1)OCO3)CC(=O)N2 (configuration not stated) | 68.8% (inactive)
CCn1cnc2c(N3CCCC(c4ccncc4)C3)ncnc21 (configuration not stated) | 84.4% (inactive)
FC(F)(F)c1ccnc(Nc2cn3cc(-c4ccc(N5CCOCC5)nc4)ccc3n2)n1 | 73.7% (inactive)
Cn1cc(CN2CCc3c(c(C(=O)NCc4nccs4)nn3Cc3ccccc3)C2)c2ccccc21 | 88.4% (inactive)
Cc1cc(C(=O)N2CCOc3c(cc(-c4csc5ccccc45)cc3OCCc3ccccn3)C2)n(C)n1 | 5.62% (active)
CN(C)CCCN1c2ccccc2Sc2ccc(Cl)cc21 | 4.01% (active)
O=C(Nc1cccc(Cl)c1)c1ccnc(N2CCC(N3CCCC3)CC2)c1 | 73.7% (inactive)
c1ccc(Nc2cc(Nc3cc(-c4ccccc4)[nH]n3)nc3ccnn23)cc1 | 8.39% (active)
CCN1CCN(Cc2ccc(-c3cc4c(N[C@H](C)c5ccccc5)[nH]cnc-4n3)cc2)CC1 | 97.8% (inactive)
CC(C)C[C@H](NC(=O)[C@H](Cc1ccccc1)NC(=O)c1cnccn1)B(O)O | 113% (inactive)
Cc1nn(C)c(Oc2ccccc2)c1C=NOCc1ccc(C(=O)OC(C)(C)C)cc1 | 83.5% (inactive)
CN(C)CCCN1C(=O)c2[nH]nc(-c3ccc(Cl)cc3O)c2C1c1ccc(Cl)cc1 (configuration not stated) | 68% (inactive)
CC(=O)Nc1ccc(NC(=O)c2cc(-c3ccc(C)cc3O)n[nH]2)cc1 | 85.3% (inactive)
